Screening results (PubChem)
A selection: hits, their analogues and other compounds. The true share with any hit is near 0.51%.
E coli growth-1: reduces bacterial viability in AddAB counter-screen; 330,000 compounds, 0.27% hits; AID 449728; inhibition, % at 11.9 µM; E. coli V3065 growth, OD600 absorbance, 18 h;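 active = inhibition above the campaign's mean inhibition across all tested compounds plus 3 SD, cut at about 9.9% in these data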;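 note: uninfected addAB+ strain grown without phage in ampicillin broth; 0% = DMSO wells and 100% = ciprofloxacin 0.95 µg/ml wells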
AddAB inh: less growth of phage-infected E. coli with AddAB; E. coli expressing H. pylori AddAB, absorbance growth; inhibition, % at 11.9 µM; 330,000 compounds, 0.29% hits; in the data active = inhibition above about 12%;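 note: 0% = vehicle wells of infected cells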
phage Ecoli inh: E. coli growth loss with phage present | growth absorbance | inhibition, % at 11.9 µM | 360,000 compounds, 0.26% hits | AID 651602; in the data active = inhibition above about 11%
E coli growth-2: inhibitors of Escherichia coli growth | OD600, 23 h; hits give low values | 330,000 compounds, 0.21% hits | OD600 absorbance (test concentration not listed) | AID 1053175;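 active = OD600 absorbance below the run mean of sample wells minus 3.6 SD, in any replicate, cut at about 0.56 in these data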
Tat transport: inhibitors of E. coli Tat protein transport. 340,000 compounds, 0.036% hits. E. coli MC4100 TorA-mCherry Tat export, fluorescence. inhibition, % at 10 µM;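 active = mean replicate inhibition at least 50% and at least half of replicates individually reaching 50%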;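 note: exported cargo escapes ClpAP degradation while cytoplasmic cargo is degraded and loses fluorescence; 0% = median of neutral control wells and 100% = median of NaSCN control wells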
AddAB confirm: confirmation screen: growth loss of phage-infected E. coli expressing H. pylori AddAB. shares compounds with AddAB inh. E. coli V3065 expressing H. pylori AddAB, T4 phage, OD; T4 phage with gene 2 nonsense mutations. inhibition, % at 11.9 µM. 880 compounds, 64% hits. AID 488942;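 active = mean inhibition above a set limit taken from the earlier primary screen, cut at about 13% in these data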;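 note: higher means less bacterial growth since AddAB block lets phage replicate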
RecBCD counter: AddAB counter-screen: growth loss of RecBCD+ E. coli infected with mutant T4 phage; shares compounds with AddAB inh; E. coli V66 + mutant T4 phage, OD growth; inhibition, % at 11.9 µM; 880 compounds, 73% hits;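 active = mean inhibition above the mean of solvent-only control wells plus 3 SD, cut at about 4% in these data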;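 note: optical density read after an 18 h incubation at 37 °C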
Bact viability: counter-screen: bacterial growth inhibition; bacterial viability, absorbance (AddAB counterscreen); inhibition, % at 11.9 µM; 880 compounds, 35% hits; shares compounds with AddAB inh; in the data active = inhibition above about 25%
RecBCD conf: growth loss of phage-infected V66 E. coli, RecBCD confirmation screen; inhibition, % at 11.9 µM; 890 compounds, 45% hits; E. coli V66 + T4 2- phage, growth OD; shares compounds with phage Ecoli inh; AID 651982;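 active = mean inhibition over triplicates exceeding the hit threshold derived in the original primary screen, cut at about 11% in these data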
Ecoli viability: bacterial viability inhibition counter-screen for RecBCD. 890 compounds, 29% hits. AID 651983. E. coli viability, absorbance (OD) growth. shares compounds with phage Ecoli inh. inhibition, % at 11.9 µM; in the data active = inhibition above about 20%;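 note: E. coli strain V66 grown with compound alone and no phage infection; 0% = bacteria with DMSO vehicle only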
AddAB counter: growth loss of phage-infected AddAB E. coli, RecBCD counter-screen. inhibition, % at 11.9 µM. shares compounds with phage Ecoli inh. 890 compounds, 45% hits. AID 651984. E. coli expressing H. pylori AddAB + T4 phage, OD growth; gene 2 mutant T4, recBCD-deleted host;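 active = mean inhibition above the solvent-only control wells' mean plus 3 SD, cut at about 22% in these data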;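 note: higher means less bacterial growth from phage killing when AddAB is blocked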
Active calls of the source: *.

`C=CC1=C(C(=O)O)N2C(=O)[C@@H](NC(=O)/C(=N\O)c3csc(N)n3)[C@H]2SC1` (stereo in doubt) gave E coli growth-1 99*, AddAB inh 99*, phage Ecoli inh 99*, Tat transport -1, AddAB confirm 103*, RecBCD counter 101*, Bact viability 103*, RecBCD conf 104*, Ecoli viability 106* and AddAB counter 105*.
`COc1cc(Cc2cnc(N)nc2N)cc(OC)c1OC` gave E coli growth-1 100*, AddAB inh 99*, phage Ecoli inh 101*, E coli growth-2 0.064*, Tat transport -28, AddAB confirm 98*, RecBCD counter 100*, Bact viability 100*, RecBCD conf 101*, Ecoli viability 102* and AddAB counter 101*.
CCOC(=O)c1cn(-c2ccc(F)c(F)c2F)c2c(F)c(F)c(F)cc2c1=O was read as E coli growth-1 -1, AddAB inh 3, phage Ecoli inh -1, E coli growth-2 0.69 and Tat transport 4.
`CCn1cc(C(=O)Nc2ccccc2)c(=O)c2ccc(C)nc21` gave E coli growth-1 -1, AddAB inh 5 and E coli growth-2 0.75.
C[C@H]1COc2c(N3CCN(C)CC3)c(F)cc3c(=O)c(C(=O)O)cn1c23 was read as E coli growth-1 99*, AddAB inh 98*, phage Ecoli inh 100*, Tat transport 148*, AddAB confirm 102*, RecBCD counter 101*, Bact viability 102*, RecBCD conf 104*, Ecoli viability 106* and AddAB counter 106*.
Screening CCCOc1ccc(C(=O)NC(=S)N2CCN(c3cc4c(cc3F)c(=O)c(C(=O)O)cn4CC)CC2)cc1 returned E coli growth-1 97*, AddAB inh 99*, phage Ecoli inh 98*, E coli growth-2 0.084*, Tat transport 62*, AddAB confirm 103*, RecBCD counter 101*, Bact viability 105*, RecBCD conf 103*, Ecoli viability 103* and AddAB counter 101*.
`CSC(=S)N/N=C/c1ccc(Br)cc1` gave E coli growth-1 5, AddAB inh 5, phage Ecoli inh 8 and Tat transport -5.
`CC(C)Oc1ccc(Cc2cnc(N)nc2N)cc1` gave E coli growth-1 9, AddAB inh 12*, phage Ecoli inh 12*, E coli growth-2 0.046*, Tat transport 5, AddAB confirm 53*, RecBCD counter 14*, Bact viability 12, RecBCD conf 11*, Ecoli viability 7 and AddAB counter 12.
Screening C=C1c2cccc(O)c2C(O)=C2C(=O)[C@]3(O)C(O)=C(C(N)=O)C(=O)[C@@H](N(C)C)[C@@H]3[C@@H](O)[C@H]12 returned E coli growth-1 47*, AddAB inh 57*, phage Ecoli inh 100*, E coli growth-2 0.059*, Tat transport 140*, AddAB confirm 97*, RecBCD counter 99*, Bact viability 97*, RecBCD conf 104*, Ecoli viability 105* and AddAB counter 104*.
`COc1ccc(-c2cc(C(=O)NN=Cc3cc(OC)c(OC)cc3OC)c3ccccc3n2)cc1` gave E coli growth-2 0.68.
COc1cc(C=NNC(=O)c2ccncc2)ccc1OCC(=O)Nc1ccccc1 was read as E coli growth-2 0.64.
Screening O=C(Nc1oc2ccccc2c(=O)c1-c1ccccc1)c1ccco1 returned phage Ecoli inh -2.
O=C(NN=Cc1c(O)ccc2ccccc12)c1ccc2c(c1)OCO2 was read as E coli growth-1 21*, AddAB inh 18*, phage Ecoli inh 11*, E coli growth-2 0.59, Tat transport -11, AddAB confirm 0, RecBCD counter 10*, Bact viability -5, RecBCD conf 4, Ecoli viability 8 and AddAB counter 5.
For CCn1cc(C(=O)N[C@@H](C)C(=O)NCCCO)c(=O)c2cc3c(cc21)OCO3 the results were phage Ecoli inh 2, E coli growth-2 0.58 and Tat transport 4.
S=c1nc[nH]c2nc[nH]c12 was read as E coli growth-1 24*, AddAB inh 80*, phage Ecoli inh 25*, E coli growth-2 0.67, Tat transport 1, AddAB confirm 63*, RecBCD counter 24*, Bact viability 50*, RecBCD conf 37*, Ecoli viability 40* and AddAB counter 71*.
For Oc1c(C(c2ccc(Cl)cc2)N2CCCC2)cc(Cl)c2cccnc12 (stereo not given) the results were E coli growth-1 24*, AddAB inh 17*, phage Ecoli inh 20*, E coli growth-2 0.59, Tat transport -3, AddAB confirm 3, RecBCD counter 8.4*, Bact viability 1, RecBCD conf 7, Ecoli viability 8 and AddAB counter 7.
`COc1ccc(Cl)cc1C(Nc1cccnc1)c1ccc2cccnc2c1O` (stereo not given) gave E coli growth-1 23*, AddAB inh 14*, phage Ecoli inh 16*, E coli growth-2 0.72, Tat transport 2, AddAB confirm 8, RecBCD counter 12*, Bact viability 8, RecBCD conf 7, Ecoli viability 9 and AddAB counter 6.
For Cc1ccc(C(C)C)c(OCc2ccc(C(=O)NN=Cc3ccc(O)cc3O)cc2)c1 the results were E coli growth-2 0.68.
`O=c1c2ccc(Cl)cc2nc(-c2cccc(C(F)(F)F)c2)n1O` gave E coli growth-1 11*, AddAB inh 12*, phage Ecoli inh 11*, E coli growth-2 0.78, Tat transport -4, AddAB confirm 4, RecBCD counter 7.9*, Bact viability -1, RecBCD conf 0, Ecoli viability 2 and AddAB counter 1.
`O=C1C2C(C=Cc3ccccc3)N3C(=O)CN(CC4CC4)C(=O)[C@@]3(Cc3ccccc3)C2C(=O)N1c1ccccc1` (stereo not given in full) gave E coli growth-2 0.72.
